Experimental data: PubChem BioAssay (Tox21)
Records with an inconclusive call do not appear. Unmarked numbers belong to inactive results. Calls follow the shape of the dose curve; as a rule, active = well fitted cell-killing curve with a large enough effect in the repeat runs; inconclusive = weak or mixed curves, or effect the other way; inactive = no such curve, though single readings can be large or run the other way.

Assay: qHTS assay to identify small molecule antagonists of the retinoid-related orphan receptor gamma (ROR-gamma) signaling pathway - cell viability counter screen (AID 1159520); also: nearly all actives have a fitted effect of over 50% in size
Conditions: Tet-on RORgamma CHO cells viability, ATP luminescence, 16 h; series mostly up to 92.4 µM; activity, negative = cytotoxicity: at the top concentration
Method in brief: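 Cytotoxicity was read from cellular ATP (CellTiter-Glo luminescence) after 16 hr at 37 C with 1 uM doxycycline induction. The inducer was added 2 hr after compound transfer to Tet-on ROR gamma CHO cells.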
% is scaled to controls: 0 for no effect and ±100 for the full control effect.

Structure (SMILES)	activity, negative = cytotoxicity
C[N+]1(C)[C@@H]2CC(OC(=O)[C@H](CO)c3ccccc3)C[C@H]1[C@@H]1O[C@@H]12 (some centres undefined)	1.08% [at 42.5 µM]
CC1=NN(c2cccc(S(=O)(=O)O)c2)C(=O)C1	1.14%
CC(=O)Nc1ccc(OCC(O)CNC(C)C)cc1 (centres undefined)	3.18% [at 42.5 µM]
NS(=O)(=O)Cc1noc2ccccc12	6.56% [at 42.5 µM]
CCCO[Si](OCCC)(OCCC)OCCC	0.525%
C[C@H]1C[C@H]2[C@@H]3CCC4=CC(=O)C=C[C@]4(C)[C@H]3C(=O)C[C@]2(C)[C@@]1(O)C(=O)CO	1.47% [at 42.5 µM]
CCCc1nn(C)c2c(=O)[nH]c(-c3cc(S(=O)(=O)N4CCN(C)CC4)ccc3OCC)nc12	-0.365% [at 42.5 µM]
CN(C)C(=O)Oc1cccc([N+](C)(C)C)c1	2.92% [at 42.5 µM]
CC[C@H]1OC(=O)[C@H](C)[C@@H](O[C@H]2C[C@@](C)(OC)[C@@H](O)[C@H](C)O2)[C@H](C)[C@@H](O[C@@H]2O[C@H](C)C[C@H](N(C)C)[C@H]2O)[C@](C)(OC)C[C@@H](C)C(=O)[C@H](C)[C@@H](O)[C@]1(C)O	1.13%
OCCCCCO	2.59%
CCCCOCCOC(=O)COc1cc(Cl)c(Cl)cc1Cl	1.76%
CC1(C)[C@@H]2CC[C@@]1(C)[C@H](O)C2	6.91%
CC(CO)(CO)[N+](=O)[O-]	0.0779%
O=C(CO)[C@@H](O)[C@H](O)[C@@H](O)CO	3.8% [at 42.5 µM]
CC1CCC(CO)CC1 (centres undefined)	2.84%
CC(C#N)(CCC(=O)O)N=NC(C)(C#N)CCC(=O)O (centres undefined)	6.41%
CCCCS(=O)(=O)N[C@@H](Cc1ccc(OCCCCC2CCNCC2)cc1)C(=O)O	0.651% [at 42.5 µM]
CCN1CCOCC1	3%
C[C@@H]1C[C@H]2[C@@H]3C[C@H](F)C4=CC(=O)C(Cl)=C[C@]4(C)[C@@]3(F)[C@@H](O)C[C@]2(C)[C@@]1(O)C(=O)CO	3.89% [at 42.5 µM]
CC(C)NNC(=O)c1ccncc1	0.958% [at 42.5 µM]

Structure (SMILES)	activity, negative = cytotoxicity
NC(=O)Cc1cccc2ccccc12	-7.93%
CCCC[N+](C)(CCCC)CCCC	7.46%
CCOC(=O)c1ccccc1	2.14%
CCC(C)(CN(C)C)OC(=O)c1ccccc1 (centres undefined)	4.96% [at 42.5 µM]
C=CN1CCCCCC1=O	0.885%
C1CCC2(CCCCO2)OC1	1.33%
CO/N=C(\C(=O)N[C@@H]1C(=O)N2C(C(=O)O)=C(CSc3nc(=O)c(O)nn3C)CS[C@H]12)c1csc(N)n1	-3.11% [at 42.5 µM]
C[N+]1(CC2COC(c3ccccc3)(c3ccccc3)O2)CCCCC1 (centres undefined)	-0.623% [at 19 µM]
CC/C=C\CCOC(C)OCC (centres undefined)	-7.71% [at 42.5 µM]
O=C(O)c1cn(C2CC2)c2cc(N3CCNCC3)c(F)cc2c1=O	4.15% [at 42.5 µM]
CCCCCCCCCCCCSC	1.62%
CC(C)c1ccc2ncccc2c1	3.51%
CC(=O)N1C[C@H](O)C[C@H]1C(=O)O	0.162% [at 42.5 µM]
C[N+]12CCC(CC1)C(OC(=O)C(O)(c1ccccc1)c1ccccc1)C2 (centres undefined)	11% [at 42.5 µM]
CCN[C@@H]1C[C@H](N)[C@@H](OC2OC(CN)=CCC2N)[C@H](O)[C@H]1O[C@H]1OC[C@](C)(O)[C@H](NC)[C@H]1O (some centres undefined)	3.44% [at 0.349 µM]
CCCCCCCCCCCCCCC(=O)O	1.17%
O=C1NC(=O)C2CC=CCC12 (centres undefined)	2.84%
N[C@H](C(=O)O)[C@@H](O)c1ccc(O)c(O)c1	1.53% [at 42.5 µM]
COc1ccnc(CS(=O)c2nc3cc(OC(F)F)ccc3[nH]2)c1OC (centres undefined)	7.18%
